# GPR7 antag: antagonists of human GPR7 (neuropeptides B/W receptor 1) | AID 1861 | GPR7-expressing cells, fluorescence antagonist assay | inhibition, % at 4.4 µM | 290,000 compounds, 1.1% hits; in the data active means inhibition above about 16%, passing the limit was not always enough;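 further: cells stimulated with the agonist NPW; 0% = agonist with vehicle and 100% = vehicle without agonist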
# CHT block: inhibitors of human choline transporter CHT. CHT-expressing cells, membrane potential dye, choline response; stronger effect = lower value. 310,000 compounds, 0.86% hits. Q9GZV3. B-score at 10 µM;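 active means B-score over 3 SD under the library average, and starting fluorescence ratio not unusually high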;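 further: choline stimulus applied at its EC90 after an EC20 pre-addition; B-score computed on integrated fluorescence ratio after choline addition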
# Target sequence (Q9GZV3 whole entry, looked up): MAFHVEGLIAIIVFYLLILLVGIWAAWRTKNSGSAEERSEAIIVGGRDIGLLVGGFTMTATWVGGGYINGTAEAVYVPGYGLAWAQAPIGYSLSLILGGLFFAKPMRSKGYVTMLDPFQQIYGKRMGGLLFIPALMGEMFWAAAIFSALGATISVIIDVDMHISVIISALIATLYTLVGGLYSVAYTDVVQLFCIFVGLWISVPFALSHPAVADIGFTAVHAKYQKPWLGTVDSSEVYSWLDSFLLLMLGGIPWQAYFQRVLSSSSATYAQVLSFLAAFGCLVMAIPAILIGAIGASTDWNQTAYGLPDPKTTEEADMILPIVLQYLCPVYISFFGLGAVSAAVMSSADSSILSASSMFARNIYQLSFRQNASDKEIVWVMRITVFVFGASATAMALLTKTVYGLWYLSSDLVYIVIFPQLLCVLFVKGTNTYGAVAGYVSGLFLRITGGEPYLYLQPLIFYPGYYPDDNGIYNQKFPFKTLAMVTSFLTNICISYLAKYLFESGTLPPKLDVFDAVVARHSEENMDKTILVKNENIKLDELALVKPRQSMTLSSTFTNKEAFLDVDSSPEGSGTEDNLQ
# TMEM16A inh: blocks the mouse calcium-activated chloride channel TMEM16A | Q8BHY3 | 310,000 compounds, 1.2% hits | HEK293 TMEM16A/YFP iodide influx fluorescence, ionomycin | normalized B-score (activity score, 25-100; higher = stronger inhibition) at 10 µM | AID 588511;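 active means ratio plate-corrected score three or more library SD toward inhibition, starting fluorescence score within five deviations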;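 further: score derived from kinetic fluorescence span divided by baseline fluorescence per well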
# CHT PAM: allosterically activates the human high affinity choline transporter | CHT-expressing cells, membrane potential dye, choline EC20; stronger effect = higher value; LV-AA mutant CHT in HEK293 cells | B-score at 10 µM | 310,000 compounds, 0.49% hits | Q9GZV3;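 active means initial fluorescence not abnormally high and integrated response B-score, plate-corrected, over 3 SD above library mean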
# TMEM16A act: mouse TMEM16A channel activation, primary screen; B-score at 10 µM; 340,000 compounds, 0.3% hits; HEK293 TMEM16A/YFP-H148Q/I152L, iodide quench fluorescence; stronger effect = lower value; Q8BHY3;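 active means fluorescence-ratio B-score plate-corrected deviation score at least 3 library SD below zero, with starting fluorescence score within 5 deviations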;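 further: channel opened by trigger with iodide after compound preincubation; score built on the fluorescence ratio of max minus min over baseline; more negative score means more quench and so TMEM16A activation or potentiation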
# Kir21 block: inhibitors of mouse Kir2.1 inward-rectifier potassium channel | P35561 | HEK293-Kir2.1, FluxOR thallium flux fluorescence; stronger effect = lower value | B-score at 10 µM | 310,000 compounds, 0.85% hits | AID 1672;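 active means fluorescence ratio B-score at or below minus 3 SD of library scores, with starting-brightness B-score within 2 SD, cut at about -4.2 in these data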;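 further: channel flux triggered by added potassium and thallium sulfate stimulus; B-score of peak minus minimum fluorescence over baseline after thallium stimulus; more negative B-score means stronger Kir2.1 block with less thallium influx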
# TMEM16A reconf: reconfirmed blocker of mouse TMEM16A calcium-activated chloride channel. shares compounds with TMEM16A inh. HEK293 TMEM16A/YFP-H148Q, iodide quench fluorescence; ionomycin added to raise cell calcium. inhibition, % at 10 µM. 2,300 compounds, 39% hits. AID 652189;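 active means mean duplicate percent inhibition, scaled so buffer wells are 0 and the reference blocker 100, over three buffer SD above buffer mean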
# HEK293 Ca mobil: counter-screen for TMEM16A inhibitors: effect on calcium mobilization; shares compounds with TMEM16A inh; TMEM16A/YFP HEK293, Fluo4 calcium mobilization; calcium response (% of ionomycin), % at 10 µM; 2,300 compounds, 2% hits; AID 652231;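 active means duplicate-averaged calcium signal over 20% of the ionomycin maximum, relative to buffer baseline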;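 further: each well's signal is peak minus trough fluorescence divided by its pre-addition baseline; 0% = buffer wells and 100% = ionomycin wells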
# YFP-HEK293 quench: acts in parental YFP-HEK293 cells lacking TMEM16A, counter-screen | shares compounds with TMEM16A inh | iodide YFP quench, ionomycin | YFP ratio F(max-min)/F0 at 10 µM | 2,300 tested, under 10 active;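 active means yellow fluorescent protein signal ratio exceeding the buffer control mean by over 5 SD of those controls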;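 further: ratio is mean of duplicate wells from kinetic YFP trace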
# ClC-1 rat inh: selectivity of TMEM16A inhibitors: inhibition of rat ClC-1 chloride channel; shares compounds with TMEM16A inh; CHO ClC-1-YFP, iodide influx fluorescence quench; iodide control reads 0, buffer control 100; ratio percent, % at 10 µM; 2,300 tested, under 10 active; AID 652236;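 active means duplicate-mean ratio percent above the mean of iodide-only control wells, which defines zero, plus 5 of their SD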;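 further: higher percent means stronger block of ClC-1 iodide influx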
# * marks the source's active call; other numbers are inactive results; i = inactive; x = not tested or not shown. Only some compounds are listed: those with a hit (about 3.7% of all), similar ones and a draw of the others.
SMILES,GPR7 antag,CHT block,TMEM16A inh,CHT PAM,TMEM16A act,Kir21 block,TMEM16A reconf,HEK293 Ca mobil,YFP-HEK293 quench,ClC-1 rat inh
CCCCNC(=O)c1cc2cc(CC)ccc2[nH]1,-5,i,i,i,i,-0.63,x,x,x,x
Cc1cc(OC(C)C(=O)NCC2CCC(C(=O)O)CC2)c2c(C)cc(=O)oc2c1 (stereo unspecified),-6,i,i,i,i,0.3,x,x,x,x
CC(C)(C)C(=O)Nc1cc(S(=O)(=O)Nc2ccc(Cl)cc2)ccc1Cl,-14,i,25*,i,i,-2,36%*,i,-1.4,-8
CCCCOC1CC(c2ccc(OCc3ccc(OC)cc3)c(OC)c2)N(C)O1 (stereo unspecified),-6,i,i,i,i,1.7,x,x,x,x
N#Cc1nc(N2CCCC2)nc(N2CCCC2)n1,-13,i,100*,i,i,-2,22%*,i,-0.92,0
CC(C)c1ccc(OCC(=O)Nc2ccccc2C(=O)N2CCOCC2)cc1,-25,i,i,i,i,0,x,x,x,x
O=C(NC(=S)NCCO)c1sc2ccccc2c1Cl,-5,i,i,i,i,0,x,x,x,x
COc1ccc(Cl)cc1NC(=S)NC1CCCC1,3,i,i,i,i,0.76,x,x,x,x
COc1cc(NC(=O)CN2CCN(c3ccccc3F)CC2)cc(OC)c1,0,i,i,i,i,x,x,x,x,x
CCOC(=O)c1c(C)[nH]c(C(=O)N/N=C/c2cc([N+](=O)[O-])ccc2O)c1C,4,i,25*,i,i,0.87,20%*,i,-1.1,-8
COc1ccccc1CN(C)CC(=O)Nc1cccc2ccccc12,10,i,i,i,i,-2.2,x,x,x,x
O=C(Nc1cscc1S(=O)(=O)c1ccccc1)c1ccccc1Cl,-6,i,i,i,i,-1.8,x,x,x,x
CCCOc1ccccc1Cn1c(=O)oc2ccc(C)cc21,-2,i,100*,i,i,-1,i,i,-1.1,-10
COc1ccc(NC(=O)c2csc(Cc3ccc(Cl)cc3)n2)cc1,12,i,100*,i,i,-1.5,i,i,-0.91,-4
O=C(O)C1CCCCC1C(=O)Nc1ccc(S(=O)(=O)N2CCCC2)cc1 (stereo unspecified),0,i,i,i,i,0.75,x,x,x,x
COCCN(C(=O)c1cc(Cl)ccn1)c1c(N)n(Cc2ccccc2)c(=O)[nH]c1=O,x,x,x,x,i,x,x,x,x,x
O=C(NCCc1ccccn1)c1ccc(OC2CCN(CCc3ccccc3)CC2)cc1,-1,i,i,i,i,0,x,x,x,x
COc1ccc(CNc2ccc(-c3ccc(OC)cc3)nn2)cc1,3,i,100*,i,i,1.5,i,i,-0.54,-4
CCOC(=O)C1(Cc2cccc(OC)c2)CCN(C/C=C/c2ccc(OC)cc2)CC1,-8,i,25*,i,i,-0.32,i,i,-1.2,-18
COc1cc(/C=C2\SC(=S)N(CC(=O)O)C2=O)ccc1OC(=O)c1ccco1,-15,i,i,i,-5.5*,-0.77,i,i,-1.4,-78
Cn1nnnc1SCCNCc1ccccc1F,4,i,i,i,i,-0.36,x,x,x,x
COc1ccc(C(O)P(=O)(OC(C)C)OC(C)C)c(OC)c1 (stereo unspecified),-9,i,i,i,i,-0.09,x,x,x,x
COc1ccc(C2=NOC(C(=O)NCC(C)C)C2)cc1 (stereo unspecified),4,i,100*,i,i,1.5,i,i,-0.97,-10
CCCN(CC(=O)Nc1ccccc1C)C(=O)CC(NC(=O)c1ccccc1)c1ccccc1 (stereo unspecified),x,i,i,i,i,0,x,x,x,x
CC(C)Cc1nc(N2CCN(C(=O)c3ccco3)CC2)c(C#N)c2c1CCC2,-16,i,25*,i,i,-1.9,i,i,-1.3,-16
SMILES,GPR7 antag,CHT block,TMEM16A inh,CHT PAM,TMEM16A act,Kir21 block,TMEM16A reconf,HEK293 Ca mobil,YFP-HEK293 quench,ClC-1 rat inh
COc1cccc(-c2cc3onc(-c4ccccc4)c3c(=O)n2C)c1,x,i,25*,i,i,x,i,i,-0.91,-19
COc1ccccc1OCC(=O)Nc1ccc(N2CCCCC2)cc1,-12,i,i,i,i,-1.1,x,x,x,x
COc1ccccc1OCCSc1nnnn1-c1ccc(C)cc1,x,i,i,i,i,-0.08,x,x,x,x
CN(Cc1ccco1)S(=O)(=O)c1nnc(NC(=O)c2cccc(Cl)c2)s1,8,i,25*,i,i,-1.8,26%*,i,-0.79,-14
COc1ccccc1OCC(=O)NCCNC(=O)COc1ccccc1OC,-18,i,i,i,i,3.1,x,x,x,x
CN(c1ccccc1)C(c1ccc(F)cc1)c1nnnn1C1CCCC1 (stereo unspecified),-2,i,i,i,i,-1.6,i,i,-0.92,-13
COc1ccc(CCCc2nnc(SCC(=O)N/N=C\c3ccc(O)c(OC)c3)o2)cc1C,-18,i,i,i,i,-0.98,x,x,x,x
O=C(CCCn1c(=O)[nH]c2ccsc2c1=O)N1CCN(Cc2ccc3c(c2)OCO3)CC1,10,i,i,i,i,0.82,x,x,x,x
O=CN(c1ccccc1)c1ccc2ccccc2c1,8,i,i,i,i,1.1,x,x,x,x
Cn1c(N)c(C(=O)COC(=O)CNC(=O)c2ccccc2F)c(=O)n(C)c1=O,x,x,x,x,i,x,x,x,x,x
O=C(Oc1ccc2ccccc2c1Cl)N1CCCCCC1,9,i,25*,i,i,0.19,i,i,-0.76,-14
O=C(C1=C(O)/C(=C/c2ccc(O)cc2)CCC1)C(F)(F)F,-13,i,25*,i,i,-1.3,i,i,-0.93,-21
CCCN1CCN(CC(O)COC(c2ccc(OC)cc2)c2ccc(OC)cc2)CC1 (stereo unspecified),3,i,i,i,i,1,x,x,x,x
COc1ccc(OCCNS(=O)(=O)c2ccc3oc4ccccc4c3c2)cc1,10,i,i,i,i,-0.8,x,x,x,x
COc1cccc2c1C(=O)CC1C2CCC2CC(=O)CCC21C (stereo unspecified),x,i,i,i,i,0.03,x,x,x,x
O=C1c2ccccc2C(=O)N1CCCCSc1nc2ccccc2o1,-15,i,25*,i,i,1.1,20%*,i,-1.2,1

# Screening data from PubChem.
